Experiment [1] is described as follows: ATG_M_32_CIS: Attagene CIS-FACTORIAL HepG2 Assay for M32 Transcription Factor (Internal Marker) (AID 2282949).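 Also: background control marker of the multiplexed CIS panel rather than a real target.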 The note with it: HepG2 Attagene cis-factorial M32 reporter, mRNA; actives raise or lower the signal. Summed up: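 HepG2 cells transiently transfected with multiplexed cis-regulated reporter units, dosed 24 h. Reporter mRNA quantified by RT-PCR, 6-FAM labelling, HpaI digestion and capillary electrophoresis; bidirectional fit vs DMSO.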

Experiment [2] can be described thus: ATG_M_06_CIS: Attagene CIS-FACTORIAL HepG2 Assay for M06 Transcription Factor (Internal Marker) (AID 2282950). The note with it: HepG2 Attagene CIS-FACTORIAL M06 internal marker reporter; actives raise or lower the signal. Summed up:
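HepG2 cells transiently transfected with cis-regulated multiple reporter transcription units were exposed to chemical for 24 h; reporter mRNA was quantified by RT-PCR, 6-FAM primer labelling, HpaI digestion and capillary electrophoresis, fitted bidirectionally against DMSO.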

For experiment [3], the target named is Hypoxia-inducible factor 1-alpha (Homo sapiens) (UniProt Q16665). As to the kind of experiment: ATG_HIF1a_CIS: Attagene CIS-FACTORIAL HepG2 Assay for human Hypoxia Inducible Factor 1 (HIF1A) (AID 2282951). The note with it: HepG2 Attagene cis-factorial HIF1a reporter transcription; actives raise or lower the signal. Summed up: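 In this multiplexed cell assay, HepG2 cells bearing transfected cis reporters are dosed for 24 h and reporter mRNA is read by RT-PCR plus capillary electrophoresis; signal increases and decreases are both scored against DMSO.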

Experiment [4] has as its target Hepatocyte nuclear factor 6 (Homo sapiens) (UniProt Q9UBC0). In words: ATG_HNF6_CIS: Attagene CIS-FACTORIAL HepG2 Assay for human Hepatocyte Nuclear Factor 6 (HNF6) (AID 2282952). The note with it: HepG2 Attagene cis-factorial HNF6 reporter transcription; actives raise or lower the signal. In short, it runs like this:
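HepG2 cells transiently transfected with cis-element-driven multiplexed reporter units measuring endogenous transcription factor activity. After 24 h exposure, reporter mRNA quantified by RT-PCR, FAM-labelled fragments and capillary electrophoresis; bidirectional fitting versus DMSO.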

The target of experiment [5] is Heat shock factor protein 1 (Homo sapiens) (UniProt Q00613). As to the kind of experiment: ATG_HSE_CIS: Attagene CIS-FACTORIAL HepG2 Assay for human Heat Shock Transcription Factor 1 (HSE) (AID 2282953). As to conditions: HepG2 HSE cis-reporter, Attagene RNA transcription; actives raise or lower the signal. In short, it runs like this:
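HepG2 cells transiently transfected with multiple reporter transcription units under cis-regulatory promoter control, measuring endogenous transcription factor activity. After 24 h chemical exposure, reporter mRNA quantified by RT-PCR, fluorescent labelling, HpaI digestion and capillary electrophoresis; bidirectional fit versus DMSO.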

Experiment [6] is described as follows: ATG_MRE_CIS: Attagene CIS-FACTORIAL HepG2 Assay for human Metal Responsive Element (MRE) (AID 2282954). As to conditions: HepG2 MRE cis-reporter transcription, Attagene multiplex; actives raise or lower the signal. In short, it runs like this:
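Step one: transfect HepG2 with cis-regulated reporter units. Step two: dose 24 h. Step three: isolate RNA, RT-PCR, 6-FAM label, HpaI digest, capillary electrophoresis. Fit bidirectionally to DMSO.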

A short description of experiment [7]: ATG_PBREM_CIS: Attagene CIS-FACTORIAL HepG2 Assay for human Phenobarbital-responsive Enhancer Module (PBREM) (AID 2282955). The note with it: HepG2 PBREM cis-reporter, Attagene multiplexed transcription; actives raise or lower the signal. Summed up:
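After a 24 h incubation with test chemical, transfected HepG2 cells yield total RNA; reporter-specific RT-PCR products are fluorescently labelled, HpaI-digested and resolved by capillary electrophoresis against ROX size standards.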

The target in experiment [8] is Paired box protein Pax-6 (Homo sapiens) (UniProt P26367). In words: ATG_Pax6_CIS: Attagene CIS-FACTORIAL HepG2 Assay for human Paired Box 6 (PAX6) (AID 2282956). As to conditions: HepG2 CIS-FACTORIAL PAX6 reporter transcription, RNA readout; actives raise or lower the signal. Summed up:
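HepG2 cells transiently transfected with multiplexed cis-promoter reporter units (endogenous TF activity) were dosed for 24 h. Reporter mRNA was quantified by RT-PCR, 6-FAM labeling, HpaI digestion and capillary electrophoresis; bidirectional fitting versus DMSO baseline.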

Experiment [9] can be described thus: ATG_PXRE_CIS: Attagene CIS-FACTORIAL HepG2 Assay for human Pregnane X Receptor Element (PXRE) (AID 2282957). As to conditions: HepG2 Attagene CIS-FACTORIAL PXRE reporter, mRNA; actives raise or lower the signal. In short, it runs like this: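 HepG2 cells transiently transfected with cis-element-driven multiplexed reporter units; after 24 h chemical exposure, reporter mRNA measured by RT-PCR, 6-FAM labelling, HpaI digestion and capillary electrophoresis. Bidirectional fitting relative to DMSO.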

Experiment [10] can be described thus: ATG_RORE_CIS: Attagene CIS-FACTORIAL HepG2 Assay for human RAR-related Orphan Receptor Element (RORE) (AID 2282959). As to conditions: HepG2 Attagene cis-factorial RORE reporter, mRNA; actives raise or lower the signal. Summed up:
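Fluorescence intensity of reporter-specific cDNA fragments, separated by capillary electrophoresis, gives the signal. Source: HepG2 liver cells transiently transfected with cis-element reporters and exposed 24 h; DMSO-normalized bidirectional fit.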

The nature of experiment [11]: ATG_Sox_CIS: Attagene CIS-FACTORIAL HepG2 Assay for human SRY-box transcription factor (SOX) (AID 2282960). As to conditions: HepG2 Attagene cis-factorial SOX reporter, mRNA; actives raise or lower the signal. In short, it runs like this: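 After 24 h of chemical treatment, transfected HepG2 reporter cells are lysed for total RNA. Transcript levels come from RT-PCR with labelled primer extension and capillary electrophoresis, analysed bidirectionally versus DMSO.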

Experiment [12] deals with Transcription factor Sp1 (Homo sapiens) (UniProt P08047). In words: ATG_Sp1_CIS: Attagene CIS-FACTORIAL HepG2 Assay for human Specificity Protein 1 (Sp1) (AID 2282961). The note with it: HepG2 Sp1 cis-reporter transcription, actives raise or lower the signal. In short, it runs like this: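 Sp1-driven reporter mRNA, read as capillary electrophoresis fluorescence after RT-PCR, in transiently transfected HepG2 cells dosed for 24 h; signal change in either direction relative to DMSO.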

Experiment [13] can be described thus: ATG_SREBP_CIS: Attagene CIS-FACTORIAL HepG2 Assay for human Sterol Regulatory Element Binding (SREBP) (AID 2282962). As to conditions: HepG2 Attagene cis-factorial SREBP reporter, mRNA; actives raise or lower the signal. In short, it runs like this:
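HepG2 cells transiently transfected with multiplexed cis-element reporter units report endogenous transcription factor activity. After 24 h of chemical exposure, reporter mRNA was quantified by RT-PCR, 6-FAM labelling, HpaI digestion and capillary electrophoresis; bidirectional fits used DMSO as baseline.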

For experiment [14], the target named is Signal transducer and activator of transcription 3 (Homo sapiens) (UniProt P40763). In words: ATG_STAT3_CIS: Attagene CIS-FACTORIAL HepG2 Assay for human Signal Transducer and Activator of Transcription 3 (STAT3) (AID 2282963). The note with it: HepG2, Attagene cis-factorial STAT3 reporter transcription; actives raise or lower the signal. Summed up: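 Transcript-level reporter assay. HepG2 transient MRTU transfection, 24 h exposure, fluorescence detection after RT-PCR and CE; DMSO baseline.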

Experiment [15] in a line: ATG_TA_CIS: Attagene CIS-FACTORIAL HepG2 Assay for human TA Basal Promoter (AID 2282964). As to conditions: HepG2 Attagene CIS-factorial TA basal promoter reporter; actives raise or lower the signal. Summed up:
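HepG2 cells transiently transfected with multiplexed cis-promoter reporter units, dosed 24 h. Reporter mRNA measured by RT-PCR, 6-FAM labelling, HpaI digestion and capillary electrophoresis; bidirectional fit versus DMSO baseline, serving as background control.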

The nature of experiment [16]: ATG_TCF_b_cat_CIS: Attagene CIS-FACTORIAL HepG2 Assay for human T-Cell-Factor with beta-catenin (TCF/b-cat) (AID 2282965). As to conditions: HepG2 TCF/beta-catenin cis-reporter transcription, actives raise or lower the signal. Summed up:
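Using capillary electrophoresis as the read-out, labelled reporter cDNA fragments from transiently transfected HepG2 were sized and quantified. Exposure lasted 24 hours; activity in either direction was referenced to DMSO.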

The nature of experiment [17]: ATG_TAL_CIS: Attagene CIS-FACTORIAL HepG2 Assay for human TAL Basal Promoter (AID 2282966).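 Also: background control endpoint measuring basal TAL promoter reporter mRNA not a specific factor.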 As to conditions: HepG2 Attagene cis-factorial TAL promoter reporter; actives raise or lower the signal. Summed up:
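HepG2 cells transiently transfected with multiplexed cis-promoter reporter units, dosed 24 h. Reporter mRNA quantified by RT-PCR, 6-FAM labelling, HpaI digestion and capillary electrophoresis; TAL basal promoter serves as background control, fitted bidirectionally versus DMSO.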

Experiment [18] can be described thus: ATG_TGFb_CIS: Attagene CIS-FACTORIAL HepG2 Assay for human Transforming Growth Factor (TGF) (AID 2282967). The note with it: HepG2 Attagene CIS TGFb reporter, mRNA transcription; actives raise or lower the signal. Summed up:
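HepG2 cells transiently transfected with cis-promoter-driven multiplexed reporter units; 24 h compound exposure. Reporter mRNA measured by RT-PCR, 6-FAM labeling, HpaI digestion and capillary electrophoresis; bidirectional fit versus DMSO baseline.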

Experiment [19] can be described thus: ATG_VDRE_CIS: Attagene CIS-FACTORIAL HepG2 Assay for human Vitamin D Receptor Element (VDRE) (AID 2282968). The note with it: HepG2 VDRE cis-reporter transcription, actives raise or lower the signal. Summed up:
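RT-PCR/CE readout of reporter mRNA; HepG2, transient transfection, 24 h dosing; DMSO baseline; bidirectional analysis.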

A short description of experiment [20]: ATG_PPRE_CIS: Attagene CIS-FACTORIAL HepG2 Assay for human Peroxisome Proliferator-activated Response Element (PPRE) (AID 2282958). The note with it: HepG2 PPRE cis-element reporter, Attagene transcription factor profiling; actives raise or lower the signal. In short, it runs like this: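 Multiplexed reporter transcription units under cis-regulatory promoters were transfected into HepG2 cells to capture endogenous factor activity. A 24 h incubation preceded RNA isolation and fluorescent RT-PCR fragment analysis.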

Activity calls are given as the source filed them. The calls were made as follows: active = hit-call score of the fitted dose curve at least 0.9, where 1 is the maximum; inactive = score below 0.9.

Signal transducer and activator of transcription 3 (Homo sapiens), sequence (P40763 whole entry, looked up): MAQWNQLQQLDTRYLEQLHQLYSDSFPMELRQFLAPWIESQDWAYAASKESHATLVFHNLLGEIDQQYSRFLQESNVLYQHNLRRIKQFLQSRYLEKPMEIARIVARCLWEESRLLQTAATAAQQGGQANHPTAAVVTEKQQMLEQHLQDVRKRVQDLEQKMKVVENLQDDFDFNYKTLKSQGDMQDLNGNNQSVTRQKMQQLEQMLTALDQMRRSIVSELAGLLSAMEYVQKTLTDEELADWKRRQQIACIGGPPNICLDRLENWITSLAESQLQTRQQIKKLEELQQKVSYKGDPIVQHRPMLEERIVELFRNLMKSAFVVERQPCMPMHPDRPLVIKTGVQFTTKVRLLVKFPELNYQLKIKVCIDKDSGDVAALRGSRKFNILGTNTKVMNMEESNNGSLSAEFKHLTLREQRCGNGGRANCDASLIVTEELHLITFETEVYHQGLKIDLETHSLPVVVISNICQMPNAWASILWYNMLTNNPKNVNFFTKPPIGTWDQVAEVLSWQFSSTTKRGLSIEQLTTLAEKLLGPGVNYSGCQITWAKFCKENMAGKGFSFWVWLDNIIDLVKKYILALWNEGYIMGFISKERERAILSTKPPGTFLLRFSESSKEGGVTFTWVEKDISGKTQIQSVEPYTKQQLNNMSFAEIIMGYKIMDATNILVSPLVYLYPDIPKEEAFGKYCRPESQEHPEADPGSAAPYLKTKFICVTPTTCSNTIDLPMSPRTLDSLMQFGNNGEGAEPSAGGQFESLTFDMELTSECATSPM
Hypoxia-inducible factor 1-alpha (Homo sapiens), sequence (Q16665 whole entry, looked up): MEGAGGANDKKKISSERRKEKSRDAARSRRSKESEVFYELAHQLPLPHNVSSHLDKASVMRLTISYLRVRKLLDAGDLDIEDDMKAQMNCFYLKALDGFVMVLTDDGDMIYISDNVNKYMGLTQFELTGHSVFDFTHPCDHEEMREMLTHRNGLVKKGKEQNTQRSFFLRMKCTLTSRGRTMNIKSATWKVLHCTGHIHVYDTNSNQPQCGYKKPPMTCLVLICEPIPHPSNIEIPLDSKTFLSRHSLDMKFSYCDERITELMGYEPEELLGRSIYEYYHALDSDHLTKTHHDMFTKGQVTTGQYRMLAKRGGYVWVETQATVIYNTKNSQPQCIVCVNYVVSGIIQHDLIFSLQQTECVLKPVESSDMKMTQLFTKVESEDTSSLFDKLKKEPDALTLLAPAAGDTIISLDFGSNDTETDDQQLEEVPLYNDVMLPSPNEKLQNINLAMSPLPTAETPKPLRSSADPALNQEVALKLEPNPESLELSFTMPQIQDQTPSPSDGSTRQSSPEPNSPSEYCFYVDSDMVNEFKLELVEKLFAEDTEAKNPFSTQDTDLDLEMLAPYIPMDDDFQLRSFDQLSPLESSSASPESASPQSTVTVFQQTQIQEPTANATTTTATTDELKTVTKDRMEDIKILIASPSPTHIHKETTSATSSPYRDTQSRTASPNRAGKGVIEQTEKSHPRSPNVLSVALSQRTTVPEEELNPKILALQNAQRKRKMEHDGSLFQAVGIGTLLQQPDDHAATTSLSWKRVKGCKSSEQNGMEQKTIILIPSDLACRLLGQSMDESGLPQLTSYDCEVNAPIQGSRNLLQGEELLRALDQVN
Hepatocyte nuclear factor 6 (Homo sapiens), sequence (Q9UBC0 whole entry, looked up, the tested form may be a part): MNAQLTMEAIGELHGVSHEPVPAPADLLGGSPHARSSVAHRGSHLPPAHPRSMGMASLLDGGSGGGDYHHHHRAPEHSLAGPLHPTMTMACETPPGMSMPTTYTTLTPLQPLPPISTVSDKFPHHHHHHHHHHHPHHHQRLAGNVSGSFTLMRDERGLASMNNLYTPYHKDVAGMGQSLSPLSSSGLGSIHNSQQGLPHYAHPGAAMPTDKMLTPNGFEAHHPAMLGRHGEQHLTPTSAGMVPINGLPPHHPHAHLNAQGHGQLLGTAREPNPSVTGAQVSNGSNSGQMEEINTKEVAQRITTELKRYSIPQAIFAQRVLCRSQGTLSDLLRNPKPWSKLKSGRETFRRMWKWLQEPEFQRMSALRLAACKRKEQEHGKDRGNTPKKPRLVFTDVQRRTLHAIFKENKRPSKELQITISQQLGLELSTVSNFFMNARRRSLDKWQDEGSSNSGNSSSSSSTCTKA
Heat shock factor protein 1 (Homo sapiens), sequence (Q00613 whole entry, looked up): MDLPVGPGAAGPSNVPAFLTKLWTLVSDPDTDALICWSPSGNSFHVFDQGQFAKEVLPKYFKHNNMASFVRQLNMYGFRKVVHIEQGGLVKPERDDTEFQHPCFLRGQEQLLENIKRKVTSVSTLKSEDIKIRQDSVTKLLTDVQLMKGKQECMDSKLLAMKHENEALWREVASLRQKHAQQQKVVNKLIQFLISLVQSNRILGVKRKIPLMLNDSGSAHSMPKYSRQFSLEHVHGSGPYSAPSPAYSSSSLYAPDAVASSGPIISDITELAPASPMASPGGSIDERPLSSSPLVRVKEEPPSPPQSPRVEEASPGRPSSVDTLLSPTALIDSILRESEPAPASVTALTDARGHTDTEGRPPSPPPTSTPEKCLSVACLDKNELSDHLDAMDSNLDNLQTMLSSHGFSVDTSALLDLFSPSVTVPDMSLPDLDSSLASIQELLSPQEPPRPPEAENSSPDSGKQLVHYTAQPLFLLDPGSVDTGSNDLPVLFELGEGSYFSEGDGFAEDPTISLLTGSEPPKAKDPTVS
Transcription factor Sp1 (Homo sapiens), sequence (P08047 whole entry, looked up): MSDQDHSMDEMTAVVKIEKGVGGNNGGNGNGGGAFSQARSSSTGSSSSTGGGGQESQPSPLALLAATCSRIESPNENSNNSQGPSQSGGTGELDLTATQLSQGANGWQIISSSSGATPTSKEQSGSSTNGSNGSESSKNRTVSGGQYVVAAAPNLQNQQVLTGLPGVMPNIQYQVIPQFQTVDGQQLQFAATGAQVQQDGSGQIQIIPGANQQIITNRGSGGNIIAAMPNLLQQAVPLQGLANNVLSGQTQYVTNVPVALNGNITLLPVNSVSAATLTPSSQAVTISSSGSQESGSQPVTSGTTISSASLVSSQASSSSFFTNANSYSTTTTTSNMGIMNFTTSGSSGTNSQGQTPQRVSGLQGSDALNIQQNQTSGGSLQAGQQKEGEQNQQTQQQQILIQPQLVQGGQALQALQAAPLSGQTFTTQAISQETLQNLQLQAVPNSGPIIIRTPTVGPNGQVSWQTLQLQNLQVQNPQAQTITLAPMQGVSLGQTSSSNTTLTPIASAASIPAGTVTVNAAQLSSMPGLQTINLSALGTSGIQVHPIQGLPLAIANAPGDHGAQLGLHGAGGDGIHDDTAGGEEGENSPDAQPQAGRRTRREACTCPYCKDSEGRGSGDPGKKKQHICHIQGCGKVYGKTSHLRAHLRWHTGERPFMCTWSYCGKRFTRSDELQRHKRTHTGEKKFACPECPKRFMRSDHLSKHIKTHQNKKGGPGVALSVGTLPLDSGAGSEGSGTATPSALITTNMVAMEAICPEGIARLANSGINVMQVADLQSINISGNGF
Paired box protein Pax-6 (Homo sapiens), sequence (P26367 whole entry, looked up): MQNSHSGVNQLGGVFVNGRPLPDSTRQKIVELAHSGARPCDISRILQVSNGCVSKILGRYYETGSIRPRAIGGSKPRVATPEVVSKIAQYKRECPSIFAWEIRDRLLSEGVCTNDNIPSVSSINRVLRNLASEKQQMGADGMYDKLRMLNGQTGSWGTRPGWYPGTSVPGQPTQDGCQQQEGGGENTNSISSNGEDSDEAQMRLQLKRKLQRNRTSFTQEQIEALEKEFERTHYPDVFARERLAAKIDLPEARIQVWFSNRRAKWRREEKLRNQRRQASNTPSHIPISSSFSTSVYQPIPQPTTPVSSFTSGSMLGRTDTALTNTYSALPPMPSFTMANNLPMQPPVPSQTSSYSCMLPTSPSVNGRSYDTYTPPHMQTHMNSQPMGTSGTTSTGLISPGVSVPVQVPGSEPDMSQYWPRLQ

What is called AC50 is the midpoint of the concentration-response curve, whichever way the signal moves. For the compound `Nc1ccc(-c2ccccc2)cc1`, the outcome in experiment [1], in experiment [2], in [3], in [4], in experiment [5] and in experiment [7] was inactive. In addition, the outcome in [8], in [10], in [11], in experiment [12], in experiment [13] and in experiment [14] was inactive. The call in [15], in experiment [16], in [17], in [18] and in [19] was inactive. Further, the AC50 in experiment [6] was 56.8 µM (active); in [9], 30.1 µM (active).
Consider `CCCCS(=O)(=O)Cl`, for which the result in experiment [1], in experiment [2], in experiment [3], in experiment [4], in experiment [5] and in experiment [6] was inactive. Further, the result in [7], in experiment [8], in experiment [9], in experiment [20], in [10] and in [12] was inactive. Further, the compound was called inactive in experiment [13], in [14], in experiment [15], in [16], in experiment [17] and in [18]. Besides, the call in experiment [19] was inactive.
Take `Cc1cc(Cl)ccc1N`: the compound was called inactive in experiment [1], in experiment [2], in experiment [3], in experiment [4], in [5] and in [6]. The result in [7], in experiment [8], in experiment [20], in experiment [10], in experiment [11] and in experiment [12] was inactive. Further, the compound was classed as inactive in experiment [13], in experiment [14], in [15], in [16], in [17] and in experiment [18].
For `BrCC(Br)c1ccccc1` (stereo not drawn), the compound was classed as inactive in experiment [1], in [2], in [3], in [4], in [5] and in experiment [6]. The compound was called inactive in experiment [8], in experiment [20], in [10], in [11], in [12] and in [13]. The call in experiment [14], in experiment [15], in [16], in experiment [17] and in experiment [19] was inactive. Further, the AC50 in experiment [9] is 27.3 µM (active).
For `CCCCN(CCCC)C(=S)[S-].CCCCN(CCCC)C(=S)[S-].[Ni+2]`, the outcome in [1], in [2], in experiment [3], in [4], in experiment [5] and in [6] was inactive. The compound was called inactive in experiment [8], in experiment [10], in experiment [11], in experiment [12], in [13] and in [14]. For the same compound, the compound was classed as inactive in experiment [15], in experiment [16], in experiment [17], in experiment [18] and in [19]. In addition, in [9], the AC50 is 7.2 µM (active).
Turning to `N#CS`, the compound was classed as inactive in experiment [1], in experiment [2], in [3], in experiment [4], in experiment [5] and in [6]. In addition, the compound was called inactive in experiment [8], in experiment [9], in experiment [20], in experiment [10], in experiment [11] and in experiment [12]. For the same compound, the compound was classed as inactive in experiment [13], in [14], in [15], in experiment [16], in [17] and in experiment [18]. In [19], the compound was called inactive.
Regarding `CC(=O)CN(CC(C)=O)N=O`, the outcome in experiment [1], in experiment [2], in experiment [3], in experiment [4], in experiment [5] and in experiment [6] was inactive. In addition, the result in experiment [8], in experiment [9], in [20], in experiment [10], in experiment [11] and in experiment [12] was inactive. Moreover, the result in experiment [14], in [15], in experiment [16], in experiment [17] and in experiment [18] was inactive.

These data come from PubChem BioAssay (EPA / NIEHS).
